MCF10A rerep = DNA re-replication induction in MCF 10a cells; MCF 10A DNA re-replication, Hoechst nuclear intensity, 48 h; Potency, µM (titrated, usually from 46.1 µM), without a hit: top-dose activity, positive = re-replication, actives largely listed as activators; actives 2.9% (n = 350,000); AID 624296; note: % of control where 0% means no effect; nearly all actives have a fitted effect of over 50% in size
AT treatment = candidate therapy for ataxia-telangiectasia; F2112 A-T fibroblasts, KAP-1 phosphorylation AlphaLISA; neocarzinostatin DNA damage 30 min before lysis; Potency, µM (titrated, usually from 57.5 µM), for inactives: at the top dose activation, most hits filed as activators; actives 0.19% (n = 320,000); note: % of control where 0% means no effect; nearly all actives have a fitted effect of over 45% in size
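hTERT-immortalized A-T patient fibroblasts (F2112), 500 cells/well in OPTI-MEM, 1% FBS, got compounds for 60 min, then NCS for 30 min at 37C. Lysates were then assayed for phospho-KAP-1 by AlphaLISA (anti-pKAP1 donor, anti-KAP1 acceptor beads), 6 hr at 25C.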
SW480 rerep = induces DNA re-replication in SW480 colon adenocarcinoma cells; actives 1.8% (n = 340,000); AID 624297; SW480 DNA re-replication, Hoechst DNA content imaging, 48 h; Potency, µM (top dose mostly 46.1 µM), for the others: top-dose re-replication activation, hits mostly activators; note: % of control where 0% means no effect; nearly all actives have a fitted effect of over 55% in size
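Cells (250 per well) received 23 nL compound or DMSO by pin tool and were kept 48 hr at 37 C, 5% CO2. Nuclei were then stained with Hoechst for 40 min and scanned for DNA content.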
a7 integrin act = activators of alpha7 integrin expression for muscular dystrophy | alpha7betagal myoblasts, beta-gal FDG fluorescence, 48 h | Potency, µM (titrated, usually from 38.3 µM), inactives show at the highest dose activation, usual class: activators | actives 0.064% (n = 350,000);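 note: 100% = response of the positive control SU9516; nearly all actives have a fitted effect of over 60% in size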
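alpha7betagal+/- myoblasts (passage 13, 250/well) treated 48 h at 37C with compounds at 1:260 dilution of DMSO stock. Lysed, then beta-galactosidase activity read as FDG fluorescence (ex 480/em 540) after 30 min, with pre-read for autofluorescence.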
Mito fusion act = inhibitors of mitochondrial division or activators of mitochondrial fusion | S. cerevisiae fusion-defective mutant growth rescue, CellTiterGlo 48 h | Potency, µM (top dose mostly 46.1 µM), for the others: at the highest dose growth rescue (activation), hits mostly activators | actives 0.23% (n = 320,000) | AID 485298; note: % of control where 0% means no effect; nearly all actives have a fitted effect of over 45% in size
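Growth-rescue viability read-out: after 48 h at the non-permissive 37C in glycerol/ethanol YPEG, yeast mitochondrial fusion mutants are measured by CellTiterGlo luminescence; compounds (23 nl pinned per well) restoring growth score as division inhibitors or fusion activators.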
* = called active by the depositor; ? = inconclusive; nt = no result given; [ ] = dose if it differs, or a comment. Shown are actives, neighbours in structure and some others; about 4.2% of the full set was active somewhere. Calls come from the whole dose curve; as a rule, active = well fitted activation curve with a large enough effect; inconclusive = small, poorly fitted or top-dose-only effect; inactive = no such curve, though single readings can be large or run the other way. Potency is the fitted concentration of half-maximal effect.

SMILES	MCF10A rerep	AT treatment	SW480 rerep	a7 integrin act	Mito fusion act
C=C1C(=O)OC2C=C(CO)C3OC3C3OC3(C)CC(OC(=O)/C(=C/C)COC(C)=O)C12 (stereo not drawn)	2.1µM*	nt	0.82µM*	-52%	nt
N#C/C(=C(/O)COC(=O)c1ccc(O)cc1)c1nc2ccccc2[nH]1	6%	-4%	7%	-6%	-3%
CCN(CC)C(=S)SSC(=S)N(CC)CC	15µM*	29%	?	nt	-68%
CC1CCCC(C)N1C(=O)CN1C(=O)NC2(CCCCCC2)C1=O (stereo not drawn)	nt	nt	nt	-16%	nt
CCOC(=O)CS(=O)(=O)c1nc(-c2ccc(F)cc2)cc(C(F)(F)F)n1	3.7µM*	-1%	21%	-15%	-3%
Cc1cccc(N2CCN(S(=O)(=O)c3ccc(-c4ccc(=O)[nH]n4)o3)CC2)c1C	21µM*	1%	?	-13%	-9%
O=[N+]([O-])c1nn(-c2ccc3c(c2)OCCO3)n(O)c1=NC1CCN(Cc2ccccc2)CC1	15%	-4%	7.3µM*	14%	-5%
CS(=O)(=O)N1N=C(c2ccco2)CC1c1ccccc1 (stereo not drawn)	3%	5%	-5%	-23%	-2%
O=C(CCl)Nc1cc(SCC(O)CO)cc([N+](=O)[O-])c1 (stereo not drawn)	?	2%	5.8µM*	-37%	-4%
O=C1OC(COc2ccc(Br)cc2)CN1c1ccccc1 (stereo not drawn)	2%	-8%	-7%	19%	3%
Nc1nc(=S)ss1	21µM*	nt	?	-41%	nt
O=C(Cn1cc(COc2ccc(Br)cc2[N+](=O)[O-])nn1)c1ccc(O)cc1	14%	nt	9.2µM*	24%	nt
CS(=O)(=O)N1CCCC(C(=O)Nc2ccccc2Cl)C1 (stereo not drawn)	2%	2%	-4%	-30%	1%
Cc1cc(NCCC(C)C)n2nc(C)c(-c3ccccc3)c2n1	15µM*	4%	8%	-11%	25%
O=C(Nc1nnc(SCc2cccc(F)c2)s1)c1ccco1	0.29µM*	-2%	-76%	9%	-5%
COc1ccc(S(=O)(=O)N2CCC(C(=O)N3CCN(C)CC3)CC2)cc1OC	17%	-2%	0%	-10%	-8%
CCOC(=O)c1c(NC(=O)/C=C/C(=O)O)sc(C)c1-c1ccc(C(C)(C)C)cc1	?	?	18µM*	-20%	24%
CCCCCCCN1CCN=C1N(C)C	16%	1%	-21%	-12%	-6%
C/C(=N\Nc1nccnc1Cl)c1ccc([N+](=O)[O-])cc1	-1%	-1%	-1%[9.22 µM]	23%	-2%
COc1cc(NC(=O)CCS(=O)(=O)c2nc(-c3cccs3)cc(C(F)(F)F)n2)cc(OC)c1OC	nt	28%	nt	nt	3%
c1ccc(CNc2ncnc3c2ncn3C2CCCCO2)cc1 (stereo not drawn)	16µM*	8%	29%	13%	-2%
CCN(CC)CCN1C(=O)/C(=C\c2ccc(Cl)c([N+](=O)[O-])c2)SC1=Nc1ccc(OC)cc1	?	-6%	3.7µM*	-72%	-10%
O=[N+]([O-])c1ccc(-c2cn3nc(-c4ccccc4)c(-c4ccccc4)nc3n2)cc1	3.7µM*	-15%	?	14%	4%
C/C(=N\NC(=O)c1ccc(O)cc1)c1ccc(N2CCOCC2)cc1	4%	-7%	-6%	-8%	0%
CCOC(=O)N1CCN(C(=O)c2cc(-c3ccncc3)nc3ccccc23)CC1	?	6%	18µM*	-11%	8%
SMILES	MCF10A rerep	AT treatment	SW480 rerep	a7 integrin act	Mito fusion act
CC(C)CNc1nnnc2c1sc1nc(N3CCOCC3)c3c(c12)CC(C)(C)SC3	17%	-8%	-2%	13%	4%
COc1ccc2nc(NC(=O)c3ccccc3[N+](=O)[O-])sc2c1	-4%	-16%	8%	-7%	4%
CCC(=C(c1ccc(O)cc1)c1ccc(OCCN(C)C)cc1)c1ccccc1	nt	nt	nt	-14%	nt
O=C(NCc1cccnc1)/C(=C\c1ccc(-c2cccc(Cl)c2)o1)S(=O)(=O)c1ccccc1	7.3µM*	31%	?	-61%	0%
C[C@@H]1CCCCO[C@H](CN(C)S(=O)(=O)c2cn(C)cn2)[C@@H](C)CN([C@H](C)CO)C(=O)c2cc(NC(=O)c3ccncc3)ccc2O1	nt	nt	nt	-13%	nt
Cn1c(=O)c2c(nc(Sc3ncnn3CC(=O)NC3CCCCC3)n2C)n(C)c1=O	-4%	-7%	-5%	11µM*	0%
COC(=O)c1sc(-c2ccc(C(C)(C)C)cc2)cc1NC(=O)COCC(=O)O	21µM*	7%	-4%	-7%	6%
O=C1c2ccc3c4c(ccc(c24)C(=O)N1c1cccc(O)c1)C(=O)N(c1cccc(O)c1)C3=O	13µM*	15%	2.6µM*	-54%	-1%
CCc1cc(C(=O)N2CCCC(C(=O)c3ccc(Oc4ccccc4)cc3)C2)n(C)n1 (stereo not drawn)	2%	8%	?	-39%	5%
CC(=O)C1=C(C)NC(SCC(=O)c2ccc(F)cc2)=C(C#N)C1CC(C)C (stereo not drawn)	18µM*	11%	?	-7%	28%
CN(C)CCCN1C(=O)C2CCc3[nH]c4ccccc4c3C2C1=O (stereo not drawn)	2%	0%	23%	19%	7%
CCCN(CCC)c1ccc(/C=C/c2ccc3cc(OCC)ccc3n2)cc1	?	28µM*	2.1µM*	9%	-5%
CCCCCn1c(=N)c(S(=O)(=O)c2ccc(Br)cc2)cc2c(=O)n3cccc(C)c3nc21	?	10%	?	-13%	2%
COC(=O)c1ccc(NC(=S)N2CCC(C(N)=O)CC2)cc1	6%	-3%	-3%	-15%	2%
COc1ccc(NCC(=O)Nc2ccc(Br)cc2F)c(OC)c1	?	-1%	6.5µM*	2%	-7%
CC1=CC(C)(C)Nc2ccc(OC(=O)C(C)N3C(=O)c4ccccc4C3=O)cc21 (stereo not drawn)	?	2%	3.7µM*	-72%	22%
COC(=O)c1ccc(C)c(NC(=O)COC(=O)C2CC3CCCC(C2)C3=O)c1 (stereo not drawn)	-4%	0%	-4%	-10%	-1%
CCc1ccccc1NC(=O)CSc1nnc(CNC(=O)c2ccco2)n1C	-1%	3%	-2%	7%	-2%
CCSc1nnc(-c2c[nH]c3ccccc23)o1	-1%	13%	-6%	30%	26%
COCCNC(=O)CSc1n[nH]c(=O)n1CCc1ccccc1	-9%	18µM*	-4%	-11%	-9%
Cc1cccc(C(=O)NC2=NCCS2)c1	?	-4%	6.5µM*	31%	14%
C=CCN1C(=O)N/C(=C/c2ccccc2OCC(=O)Nc2ccc(F)cc2)C1=O	23µM*	3%	333%	0%	1%

High-throughput results as filed in PubChem.
